From PubChem BioAssay
An excerpt weighted towards active compounds, which were near 2.8% of everything screened.
TWEAK Fn14 block: blocks TWEAK-Fn14 interaction in a reporter cell assay. TWEAK-stimulated Fn14 reporter cells, luciferase luminescence, 8 h. inhibition, % at 10 µM. 360,000 compounds, 2% hits. AID 1159606; in the data active means inhibition above about 50%
EWS-Fli inh: blocks EWS/Fli oncoprotein-driven transcription; A673 NR0B1-luciferase reporter, viability-normalised; inhibition, % at 12.6 µM; 350,000 compounds, 0.67% hits; AID 651661;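 active means mean inhibition of at least 50% after viability correction, with every replicate also passing that limit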;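 further: firefly luciferase signal divided by Alamar Blue viability fluorescence both relative to DMSO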
PAX8 reporter: lowers PAX8-driven luciferase in RMG-I cells; inhibition, % at 12.6 µM; 360,000 compounds, 1.2% hits; RMG-I TPO-luciferase reporter, SteadyGlo, 24 h;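 active means mean replicate inhibition at least 60% with every replicate also reaching 60%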;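 further: luciferase light reporting Pax8 driven TPO promoter activity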
TROY signal inh: blocks TROY-dependent signaling in reporter cells. 360,000 compounds, 0.98% hits. inhibition, % at 10 µM. Q293 LMP1-TROYcd NF-kB luciferase reporter, 4 h. AID 1347056;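 active means compounds whose plate-normalised and pattern-corrected inhibition of the luciferase reporter signal at the single screening dose is 50% or more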
LGR2 antag: inhibitors of bursicon-induced Drosophila LGR2 receptor cAMP signaling. HEK293 LGR2, CRE-luciferase, bursicon-stimulated, 4 h. inhibition, % at 9.99 µM. 380,000 compounds, 0.35% hits;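 active means drop in luminescence signal, shown as inhibition above about 50% in the replicate tests, limit read from the data, passing the limit was not always enough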;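 further: agonist challenge used bursicon conditioned medium at about half maximal strength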
Large screens that a line does not name were inactive.

N#Cc1cc2c(nc1SCC(=O)N1CCCCC1)CCCC2	none (no result: EWS-Fli inh, LGR2 antag)
C[C@@H]1CN([C@H](C)CO)C(=O)c2cccc(NC(=O)Nc3ccc(F)cc3)c2O[C@H]1CN(C)Cc1ccc2c(c1)OCO2	none (no result: TWEAK Fn14 block, TROY signal inh)
N#Cc1cc2cc3c(cc2nc1SCC(=O)N1CCOCC1)OCCO3	TWEAK Fn14 block 97, EWS-Fli inh 57, TROY signal inh 76
CCCC#Cc1ccc2c(c1)O[C@@H](CN(C)Cc1ccncc1)[C@H](C)CN([C@@H](C)CO)S2(=O)=O	none (no result: TWEAK Fn14 block, PAX8 reporter, TROY signal inh)
CCC(C(=O)NC(C)CCc1ccccc1)n1nc(C)n2c(cc3occc32)c1=O (stereo not given)	TWEAK Fn14 block 100 (no result: EWS-Fli inh, PAX8 reporter, LGR2 antag)
CC(C)(C)S(=O)N1Cc2cc(C(=O)NCCCN3CCOCC3)nc(-c3cccc(-c4cccc(F)c4)c3)c2[C@@H]1CCO (stereo not given in full)	none (no result: TWEAK Fn14 block, TROY signal inh, LGR2 antag)
Cc1occc1C(=O)Nc1sccc1C(N)=O	none
C[C@@H]1CCCCO[C@@H](CN(C)C(=O)Nc2ccc(F)cc2)[C@@H](C)CN([C@@H](C)CO)C(=O)c2cc(NC(=O)CCC(F)(F)F)ccc2O1	none (no result: TWEAK Fn14 block, TROY signal inh)
CCCN1CCC(=NNc2ccc(C(=O)O)cc2)CC1	TWEAK Fn14 block 52
O=C(O)c1ccc(Nc2ncnc3scc(-c4ccccc4)c23)cc1	TWEAK Fn14 block 54.8
C[C@@H]1CCCCO[C@H](CN(C)C(=O)Cc2ccccc2)[C@H](C)CN([C@@H](C)CO)C(=O)c2cc(NC(=O)Nc3ccc(C(F)(F)F)cc3)ccc2O1	PAX8 reporter 78.6 (no result: TWEAK Fn14 block, TROY signal inh)
CO[C@H]1CN(C)C(=O)c2cc(NC(=O)Nc3cc(F)ccc3F)ccc2OC[C@H](C)N(C(=O)c2cnccn2)C[C@@H]1C	none (no result: TWEAK Fn14 block, TROY signal inh)
COc1ccc(C2C3=C(COC3=O)Oc3cc4c(cc32)OCO4)cc1OC (stereo not given)	none
CC(C)C#Cc1ccc2c(c1)O[C@H](CN(C)Cc1cncnc1)[C@@H](C)CN([C@@H](C)CO)S2(=O)=O	none (no result: TWEAK Fn14 block, PAX8 reporter, TROY signal inh)
COc1cccc(NC(=S)NC(=O)/C=C/c2ccc(F)cc2)c1	none
CCCC#Cc1ccc2c(c1)O[C@@H](CN(C)C(=O)c1cnccn1)[C@@H](C)CN([C@H](C)CO)S2(=O)=O	none (no result: TWEAK Fn14 block, PAX8 reporter, TROY signal inh)
O=C(Nc1ccccc1C(=O)Nc1nnc(C(F)(F)F)s1)c1ccccc1	TWEAK Fn14 block 87, TROY signal inh 59
Cc1cc(C)n(-c2ccc(C(=O)N3CCc4ccccc43)cc2)n1	TWEAK Fn14 block 88 (no result: EWS-Fli inh, LGR2 antag)
COc1ccc(NC(=O)Nc2ccc3c(c2)C(=O)N([C@@H](C)CO)C[C@H](C)[C@@H](CN(C)C(=O)CCC(F)(F)F)OCCCC[C@H](C)O3)cc1	none (no result: TWEAK Fn14 block, TROY signal inh)
Cc1ccc(NC2=C(Cl)C(=O)c3ccccc3C2=O)cc1	EWS-Fli inh inconclusive
CCC(C)N1CCN(C(=O)C2CCN(S(=O)(=O)c3c(C)noc3/C=C/c3ccco3)CC2)CC1 (stereo not given)	PAX8 reporter 70
C[C@@H]1CCCCO[C@@H](CN(C)S(=O)(=O)c2cn(C)cn2)[C@@H](C)CN([C@@H](C)CO)C(=O)c2cc(NS(=O)(=O)c3cccs3)ccc2O1	none (no result: TWEAK Fn14 block, TROY signal inh)
COC(=O)COc1ccc(S(=O)(=O)Nc2ccc3c(c2)OCCO3)cc1Cl	none (no result: PAX8 reporter)
CO[C@H]1CN(C)C(=O)c2ccc(NC(=O)C3CC3)cc2OC[C@H](C)N(Cc2cncnc2)C[C@H]1C	none (no result: TWEAK Fn14 block, PAX8 reporter, TROY signal inh)
O=C(Nc1ccc(F)cc1)N[C@H]1CC[C@H](CCNC(=O)c2cc(Cl)cc(Cl)c2)O[C@H]1CO	PAX8 reporter 87 (no result: TWEAK Fn14 block, TROY signal inh)
O=C(CN1CCN(C(c2ccccc2)c2ccccc2)CC1)N1CCOCC1	none (no result: PAX8 reporter)
CC(C)NC(=O)Nc1cccc2c1O[C@H](CN(C)C(=O)NC1CCCCC1)[C@H](C)CN([C@@H](C)CO)C2=O	none (no result: TWEAK Fn14 block, TROY signal inh)
COc1ccc(-c2ccn(-c3cccc(F)n3)n2)cc1	TWEAK Fn14 block 56.2
CC(CC1C(C#N)=C(N)SC(N)=C1C#N)c1ccccc1 (stereo not given)	TROY signal inh 50 (no result: EWS-Fli inh, PAX8 reporter, LGR2 antag)
O=C(CN1C(=O)c2ccccc2S1(=O)=O)c1cccc(Br)c1	TWEAK Fn14 block 99, TROY signal inh 80
O=CNc1cc(-c2cccc(F)c2)cn2c(-c3ccc(F)cc3)cnc12	none
COc1ccc(C#Cc2ccc3c(c2)O[C@@H](CN(C)C(=O)c2ccccn2)[C@H](C)CN([C@@H](C)CO)S3(=O)=O)cc1	PAX8 reporter 65 (no result: TWEAK Fn14 block, TROY signal inh)
NC(=O)c1oc2ccccc2c1NC(=O)c1ccc([N+](=O)[O-])o1	PAX8 reporter 74
N#CC(C#N)=NNc1ccc([N+](=O)[O-])cc1	TROY signal inh 56
COC(=O)c1[nH]c2c(c1C)C(=O)CC(c1cc(OC)ccc1OC)C2 (stereo not given)	EWS-Fli inh 54
O=C(c1ccc(S(=O)(=O)c2cccc(Cl)c2)c([N+](=O)[O-])c1)N1CCN(c2ccccn2)CC1	TWEAK Fn14 block 90.0, TROY signal inh 57.9, LGR2 antag 58.7
CCOC(=O)/C(=C\c1cccc(O)c1)c1nc2sc(C)c(C)c2c(=O)[nH]1	TWEAK Fn14 block 101, LGR2 antag 84
CC(=O)Nc1cccc(-c2cc(NC(C)=O)c3ncc(-c4ccc(F)cc4)n3c2)c1	TWEAK Fn14 block 100, TROY signal inh 91
C/C(=N\Nc1nc2ccccc2s1)c1cccs1	TWEAK Fn14 block 68.0
CCCC#Cc1ccc2c(c1)O[C@@H](CN(C)C(=O)c1cnccn1)[C@@H](C)CN([C@@H](C)CO)S2(=O)=O	EWS-Fli inh 54 (no result: TWEAK Fn14 block, PAX8 reporter, TROY signal inh)
Cc1ccc(S(=O)(=O)Nc2cccc3c2O[C@@H](CN(C)Cc2ccccc2)[C@@H](C)CN([C@@H](C)CO)C3=O)cc1	none (no result: TWEAK Fn14 block, TROY signal inh)
